About 83,000 compounds went through this panel and 20% of them were active in at least one assay; those are over-represented in the sample as a whole.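 Cells were grown in 96-well plates and exposed to the test compound at a single concentration for 48 hours; results are reported as percent growth, with values below 10 considered active.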 A number with no mark means an inactive call. Calls of active or inactive are those of the source.

The subject of the assay is U251 CNS. Put plainly: NCI-60 one-dose screen, 48 h (100 = growth as untreated, 0 = no growth, -100 = all killed). The settings on record: 10 µM.
In the case of `O=S(=O)(NC1c2ccccc2Oc2ccccc21)c1cc(Cl)ccc1Cl`, the growth is 95.7%. With `COc1ccc(OC)c([N+](=O)[O-])c1C=O`, the growth is 105%.

With `c1ccc(CC(NCCNC(Cc2ccccc2)c2ccccc2)c2ccccc2)cc1` (stereo not drawn), the growth was 13%. Next, `COc1ccc(-c2nsc3c2NC(=O)CC3c2cccc(Cl)c2)cc1` (stereo not drawn): 35%; `Oc1ccc(/C=N\Nc2ccccn2)c(O)c1`: 26.5%. Regarding `O=c1ccc2nc(-c3ccccc3)nn(-c3ccccc3)c-2c1`, the growth is 66.2%.

`COc1ccc2nc(C)cc(Nc3ccc(Cl)cc3)c2c1`: the growth is 97.1%. Next, `COc1c(-c2c3sc(=O)[nH]c3nc3c2c(=O)[nH]n3C(C)C)cc2c(c1OC)OCO2`: 97.9%.

Regarding `Fc1cc(-c2ncc(-c3cc(F)c(F)c(F)c3)c(NC3CCCCCC3)n2)cc(F)c1F`, the growth was 83.4%. `COc1ccc(NC(=O)CCn2cnc3c(cc(-c4ccccc4)n3-c3ccccc3)c2=O)cc1`: the growth is 77.4%. With `N#CCC1CCCC1`, the growth was 97.4%.

`COc1ccc(-c2nnc(COc3ccc(NC(=O)Nc4cccc(C(F)(F)F)c4)cc3F)o2)cc1`: the growth is 48.1%.

Turning to `COc1ccc(/C=C2\SC(=S)N(CCCN3CCOCC3)C2=O)c(OC)c1`, the growth was 97.3%. Turning to `COc1cc2nc(Sc3sc(N)nc3C)n(-c3ccc(Oc4ccccc4)cc3)c(=O)c2cc1OC`, the growth was 87.6%. For `Cc1ccc2oc(=O)cc(/C(=C3/C=CC=N3)c3ccc[nH]3)c2c1`, the growth is -17.2% (active). Turning to `Nc1ccccc1NC(=O)CCCCCCC(=O)Nc1ccc2c(c1)/C(=C/c1ccc[nH]1)C(=O)N2`, the growth is 20.5%. With `COc1ccccc1Cn1cc2c(c1-c1ccccc1)CCc1cnoc1-2`, the growth is 39.7%.

`COc1cc(-c2nc3ccc(C)cc3[nH]2)ccc1OCc1nnc(-c2ccc(CC(C)C)cc2)o1`: the growth is 75.6%.

Consider `C[n+]1c(/C=C/c2c[nH]c3ccccc23)ccc2ccccc21`, for which the growth is 69.9%. Take `COc1cc(Cl)cc(-c2nn(-c3cccc(NC(=O)Nc4cccc(C(F)(F)F)c4)c3)cc2-c2ccncc2)c1`: the growth is 4.59% (active). As to `COc1cc(/C=C/C(=O)c2cc(-c3ccc(F)cc3)ccc2O)cc(OC)c1OC`, the growth is 79.9%. Consider `Cc1ccc2c(c1)-c1cc(C)nn1-c1ccc(C#N)cc1O2`, for which the growth was 46.9%.

With `C=CCNC(=S)NN`, the growth was 77.4%. Next, `CC(=O)Nc1ccc(Sc2ccc(NC(C)=O)cc2)cc1`: 95.9%; `CC(=O)N(O)c1ccc(/C=C/c2ccccc2)cc1`: 14.1%. `CCOc1nc(-c2ccccc2)cc2c(O)c(C(=O)N/N=C/c3ccc(OC)cc3)[nH]c(=O)c12`: the growth is 100%. On to `O=C(COc1ccc(Cl)cc1Cl)Oc1coc(CSc2nc3ccccc3s2)cc1=O`, for which the growth is 97.3%. Next, `COc1ccc(Cn2cc3c(c2-c2ccccc2)CC(C)(C)c2cnoc2-3)cc1`: 43.8%; `Cc1nnc2c3nnc(-c4ccc(Cl)cc4)n3c3ccccc3n12`: 100%. As for `Nc1ccc(Sc2ccc3c4c2cccc4c(=O)n2c4ccccc4nc32)cc1`, the growth was 39.9%.

Turning to `COc1cccc(C(=O)NNc2nc(N3CCN(C4CCCCC4)CC3)nc(N3CCN(C(c4ccccc4)c4ccccc4)CC3)n2)c1`, the growth is 32.6%. For `Cc1ncc([N+](=O)[O-])n1CCOc1ccc(C(=O)/C=C/c2ccc(C(F)(F)F)cc2)cc1`, the growth is 51.7%. In the case of `O=C(CCc1ccccc1)N1CCN(C(=O)CCc2ccccc2)CC1`, the growth is 104%.

The values are drawn from PubChem BioAssay (NCI).
